Results published in PubChem BioAssay (NCI).
About 79,000 compounds went through this panel and 15% of them were active in at least one assay; those are over-represented in the sample as a whole. A number with no mark means an inactive call. Calls of active or inactive are those of the source. Cut-off read from the data, not from the text of the source: active = growth inhibition above about 70%; inactive = the rest.

Columns and labels:
[1] = NCI Yeast Anticancer Drug Screen. Data for the rad50 strain (AID 155);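 note: 0% = growth of vehicle-only cultures of the same strain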; settings: S. cerevisiae rad50 strain growth inhibition, stronger effect = higher value
Procedure, shortened: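 Genetically altered yeast (DNA repair pathway); compound treatment; growth inhibition vs vehicle ctrl.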

[2] = NCI Yeast Anticancer Drug Screen. Data for the mec2-1 strain (AID 157); settings: S. cerevisiae mec2-1 strain, stronger effect = higher value
Procedure, shortened: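 Each compound was tested on mec2-1 yeast, a strain altered in DNA damage repair or cell cycle control. Growth inhibition is reported relative to vehicle.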

[3] = NCI Yeast Anticancer Drug Screen. Data for the sgs1 mgt1 strain (AID 161);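 note: 0% = growth of cultures given vehicle only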; settings: S. cerevisiae sgs1 mgt1 strain, stronger effect = higher value
Procedure, shortened: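 Test agents were incubated with a DNA-repair-mutant yeast strain. Growth was then read and compared against vehicle-treated controls.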

[4] = NCI Yeast Anticancer Drug Screen. Data for the cln2 rad14 strain (AID 165);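 note: 0% = growth equal to vehicle treated cultures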; settings: S. cerevisiae cln2 rad14 strain, stronger effect = higher value
Procedure, shortened: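 Test compounds were added to cln2 rad14 yeast cultures; inhibition of growth was then determined by comparison with vehicle treatment.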

[5] = NCI Yeast Anticancer Drug Screen. Data for the bub3 strain (AID 167); settings: S. cerevisiae bub3 mutant strain, stronger effect = higher value
Procedure, shortened: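 Yeast carrying a defined mutation is treated with each compound, and growth is compared with that of vehicle-exposed cells to give inhibition.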

[6] = NCI Yeast Anticancer Drug Screen. Data for the mlh1 rad18 strain (AID 175); settings: S. cerevisiae mlh1 rad18 strain growth inhibition, stronger effect = higher value
Procedure, shortened: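 Inhibition values reflect reduced growth of mutant yeast versus vehicle-treated controls following compound exposure; the mutations affect DNA damage repair.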

[7] = at 5.0 µM (retest, dose inferred, filed as 0.5)
[8] = at 50.0 µM (retest, dose inferred, filed as 5.0)

In the case of `Cc1cccc2nc3nc(Cl)c(Cl)nc3n12`, the growth inhibition [1, 7] is reported as 4%, the growth inhibition [1, 8] is reported as 76% (active) and the growth inhibition ([1]; at 50.0 µM) is reported as 75.7% (active). For the same compound, the growth inhibition [2, 7] was 17%, the growth inhibition [2, 8] was 82% (active) and the growth inhibition ([2]; at 50.0 µM) was 50.1%. The growth inhibition [3, 7] was 13%, the growth inhibition [3, 8] was 91% (active) and the growth inhibition ([3]; at 50.0 µM) was 64.5%. The growth inhibition [4, 7] was 7%, the growth inhibition [4, 8] was 54% and the growth inhibition ([4]; at 50.0 µM) was 51.5%. The growth inhibition [5, 7] was 8%, the growth inhibition [5, 8] was 36% and the growth inhibition ([5]; at 50.0 µM) was 51.4%. The growth inhibition [6, 7] was 26%, the growth inhibition [6, 8] was 95% (active) and the growth inhibition ([6]; at 50.0 µM) was 90.8% (active).
For `CC1CCCCC12C(C#N)(C#N)C2(C#N)C#N` (configuration not stated), the growth inhibition [1, 7] was 22%, the growth inhibition [1, 8] was 90% (active) and the growth inhibition ([1]; at 50.0 µM) was 99.2% (active). For the same compound, the growth inhibition [2, 7] was 30%, the growth inhibition [2, 8] was 97% (active) and the growth inhibition ([2]; at 50.0 µM) was 99.3% (active). The growth inhibition [3, 7] was 33%, the growth inhibition [3, 8] was 97% (active) and the growth inhibition ([3]; at 50.0 µM) was 99.5% (active). For the same compound, the growth inhibition [4, 7] was 8%, the growth inhibition [4, 8] was 89% (active) and the growth inhibition ([4]; at 50.0 µM) was 99.2% (active). The growth inhibition [5, 7] was 43%, the growth inhibition [5, 8] was 97% (active) and the growth inhibition ([5]; at 50.0 µM) was 99.4% (active). For the same compound, the growth inhibition [6, 7] was 41%, the growth inhibition [6, 8] was 98% (active) and the growth inhibition ([6]; at 50.0 µM) was 99.3% (active).
In the case of `O=C(CSCc1c(F)cccc1Cl)Nc1ccc(F)c(Cl)c1`, the growth inhibition [1, 7] is reported as 51%, the growth inhibition [1, 8] is reported as 39% and the growth inhibition ([1]; at 50.0 µM) is reported as 88.3% (active). For the same compound, the growth inhibition [2, 7] was 34%, the growth inhibition [2, 8] was 38% and the growth inhibition ([2]; at 50.0 µM) was 91.3% (active). For the same compound, the growth inhibition [3, 7] was 36%, the growth inhibition [3, 8] was 50% and the growth inhibition ([3]; at 50.0 µM) was 91.7% (active). For the same compound, the growth inhibition [4, 7] was 33%, the growth inhibition [4, 8] was 44% and the growth inhibition ([4]; at 50.0 µM) was 90.1% (active). For the same compound, the growth inhibition [5, 7] was 45%, the growth inhibition [5, 8] was 76% (active) and the growth inhibition ([5]; at 50.0 µM) was 91.5% (active). The growth inhibition [6, 7] was 49%, the growth inhibition [6, 8] was 53% and the growth inhibition ([6]; at 50.0 µM) was 63.2%.
With `C=C(CN(C)C)C(=O)c1ccccc1C` the growth inhibition [1, 7] was -2%, the growth inhibition [1, 8] was 65% and the growth inhibition ([1]; at 50.0 µM) was 87.6% (active). The growth inhibition [2, 7] was -8%, the growth inhibition [2, 8] was 88% (active) and the growth inhibition ([2]; at 50.0 µM) was 78.7% (active). The growth inhibition [3, 7] was 13%, the growth inhibition [3, 8] was 86% (active) and the growth inhibition ([3]; at 50.0 µM) was 85% (active). The growth inhibition [4, 7] was -17%, the growth inhibition [4, 8] was 45% and the growth inhibition ([4]; at 50.0 µM) was 65.8%. The growth inhibition [5, 7] was -11%, the growth inhibition [5, 8] was 89% (active) and the growth inhibition ([5]; at 50.0 µM) was 91.1% (active). For the same compound, the growth inhibition [6, 7] was -4%, the growth inhibition [6, 8] was 97% (active) and the growth inhibition ([6]; at 50.0 µM) was 97% (active).
For `COc1ccc(C=Nc2ccccc2O)cc1`, the growth inhibition [1, 7] was 26%, the growth inhibition [1, 8] was 44% and the growth inhibition ([1]; at 50.0 µM) was 59.1%. The growth inhibition [2, 7] was 15%, the growth inhibition [2, 8] was 22% and the growth inhibition ([2]; at 50.0 µM) was 32.2%. For the same compound, the growth inhibition [3, 7] was 11%, the growth inhibition [3, 8] was 15% and the growth inhibition ([3]; at 50.0 µM) was 39.5%. It also gave a growth inhibition [4, 7] of -2%, a growth inhibition [4, 8] of 13% and a growth inhibition ([4]; at 50.0 µM) of -15.9%. The growth inhibition [5, 7] was 81% (active), the growth inhibition [5, 8] was 74% (active) and the growth inhibition ([5]; at 50.0 µM) was 76.6% (active). The growth inhibition [6, 7] was 38%, the growth inhibition [6, 8] was 54% and the growth inhibition ([6]; at 50.0 µM) was 67.4%.
Work on `CCOC(=O)C1CC2(CCC1N)c1ccccc1-c1ccccc12` (configuration not stated) yielded a growth inhibition [1, 7] of 3%, a growth inhibition [1, 8] of 28% and a growth inhibition ([1]; at 50.0 µM) of 28.6%. It also gave a growth inhibition [2, 7] of -5%, a growth inhibition [2, 8] of 8% and a growth inhibition ([2]; at 50.0 µM) of 47.5%. For the same compound, the growth inhibition [3, 7] was -2%, the growth inhibition [3, 8] was 27% and the growth inhibition ([3]; at 50.0 µM) was 44.5%. For the same compound, the growth inhibition [4, 7] was -5%, the growth inhibition [4, 8] was 34% and the growth inhibition ([4]; at 50.0 µM) was 22.9%. The growth inhibition [5, 7] was -5%, the growth inhibition [5, 8] was 23% and the growth inhibition ([5]; at 50.0 µM) was 90.7% (active). The growth inhibition [6, 7] was 1%, the growth inhibition [6, 8] was 81% (active) and the growth inhibition ([6]; at 50.0 µM) was 37.5%.
In the case of `C/C=C/c1ccc(OCC(=O)O)c(OC)c1`, the growth inhibition [1, 7] is reported as -14%, the growth inhibition [1, 8] is reported as -10% and the growth inhibition ([1]; at 50.0 µM) is reported as 99% (active). The growth inhibition [2, 7] was -9%, the growth inhibition [2, 8] was -18% and the growth inhibition ([2]; at 50.0 µM) was 98.2% (active). For the same compound, the growth inhibition [3, 7] was 8%, the growth inhibition [3, 8] was 1% and the growth inhibition ([3]; at 50.0 µM) was 98.2% (active). The growth inhibition [4, 7] was -3%, the growth inhibition [4, 8] was -11% and the growth inhibition ([4]; at 50.0 µM) was 98.2% (active). The growth inhibition [5, 7] was -31%, the growth inhibition [5, 8] was -4% and the growth inhibition ([5]; at 50.0 µM) was 98.8% (active). For the same compound, the growth inhibition [6, 7] was -5%, the growth inhibition [6, 8] was -11% and the growth inhibition ([6]; at 50.0 µM) was 98% (active).
In the case of `CCC[CH2][Sn]([CH2]CCC)([NH]c1ncnc2[nH]cnc12)[NH]c1ncnc2[nH]cnc12`, the growth inhibition [1, 7] is reported as 14%, the growth inhibition [1, 8] is reported as 96% (active) and the growth inhibition ([1]; at 50.0 µM) is reported as 87.8% (active). For the same compound, the growth inhibition [2, 7] was 14%, the growth inhibition [2, 8] was 98% (active) and the growth inhibition ([2]; at 50.0 µM) was 91.7% (active). For the same compound, the growth inhibition [3, 7] was 24%, the growth inhibition [3, 8] was 94% (active) and the growth inhibition ([3]; at 50.0 µM) was 85.5% (active). The growth inhibition [4, 7] was 30%, the growth inhibition [4, 8] was 89% (active) and the growth inhibition ([4]; at 50.0 µM) was 85.2% (active). The growth inhibition [5, 7] was 14%, the growth inhibition [5, 8] was 95% (active) and the growth inhibition ([5]; at 50.0 µM) was 87.6% (active). The growth inhibition [6, 7] was 20%, the growth inhibition [6, 8] was 98% (active) and the growth inhibition ([6]; at 50.0 µM) was 86.9% (active).
In the case of `CCCn1cc2c(SC)nc(SC)nc2n1`, the growth inhibition [1, 7] is reported as -1%, the growth inhibition [1, 8] is reported as 5% and the growth inhibition ([1]; at 50.0 µM) is reported as 98.1% (active). For the same compound, the growth inhibition [2, 7] was 0%, the growth inhibition [2, 8] was 46% and the growth inhibition ([2]; at 50.0 µM) was 98.3% (active). For the same compound, the growth inhibition [3, 7] was -2%, the growth inhibition [3, 8] was 10% and the growth inhibition ([3]; at 50.0 µM) was 97% (active). The growth inhibition [4, 7] was 2%, the growth inhibition [4, 8] was 38% and the growth inhibition ([4]; at 50.0 µM) was 87.3% (active). The growth inhibition [5, 7] was 4%, the growth inhibition [5, 8] was 99% (active) and the growth inhibition ([5]; at 50.0 µM) was 99.5% (active). For the same compound, the growth inhibition [6, 7] was -3%, the growth inhibition [6, 8] was 14% and the growth inhibition ([6]; at 50.0 µM) was 98.1% (active).
